Reference: PubChem BioAssay (Tox21)
Records with an inconclusive call do not appear. Where a call stands in place of a potency, no number is given. Values without a mark were called inactive. Activity calls are given as the source filed them. Calls come from the whole dose curve; as a rule, active = well fitted activation curve with a large enough effect in the repeat runs; inconclusive = weak or mixed curves; inactive = flat fitted curve, though single readings scatter.

Assay: A CellTox Green Cytotoxicity Assay to monitor cytotoxicity in HepG2 cells - 24 hour (AID 1224878); note: nearly all actives have a fitted effect of over 45% in size
Conditions: CellTox Green fluorescence; series mostly up to 76.8 µM
Source text: National Center for Advancing Translational Sciences [NCATS]
NIH Chemical Genomics Center [NCGC]
U.S. Environmental Protection Agency [EPA]
National Institutes of Environmental Health Sciences [NIEHS]
National Toxicology Program [NTP]
Cell-based models are critical for drug discovery. Determining the natural cytotoxic effects resulting from test compounds is an essential research activity. A CellTox Green Cytotoxicity Assay to monitor cytotoxicity in real time of continues cell culture during 40 hours of the compound treatment was used to screen Tox21 10K library compounds in HepG2 cells. CellTox Green Cytotoxicity Assay is a nonlytic, homogeneous, biofluorescent method to measure cytotoxicity in cell culture after experimental manipulation. The assay system uses a proprietary asymmetric cyanine dye that is excluded from viable cells but preferentially stains the dead cell's DNA. […] Viable cells produce no appreciable increases in fluorescence. Therefore, the fluorescence signal produced by the binding interaction with dead cell DNA is proportional to cytotoxicity.
The mixture of HepG2 cell suspension and reagents were dispensed at 600cells/6 ul/well in 1536-well tissue culture treated black solid bottom plates using a Multidrop dispenser. After the assay plates were incubated at a 37 C/5% CO2 incubator for 5 hours, 23 nL of compounds dissolved in DMSO, positive and negative controls was transferred to the assay plate by a pintool work station. The plates were incubated at 37 C for 40 hours. The fluorescence intensity were measured at 0h, 8h, 16h, 24h, 32h and 40h time points using ViewLux plate reader during compound treatment.
In the case of `O=C(O)C(F)(F)C(F)(F)C(F)(F)C(F)(F)C(F)(F)C(F)(F)F`, the Potency is reported as “inactive”. With `C=CCN1CC[C@]23CCCC[C@H]2[C@H]1Cc1ccc(O)cc13` the Potency was “inactive”. With `[P]#[In]` the Potency was “inactive”. With `C=C1C[C@@H]2[C@H](CC[C@]3(C)C(=O)CC[C@@H]23)[C@@]2(C)C=CC(=O)C=C12` the Potency was “inactive”. For `CC(=O)CN(CC(C)=O)N=O`, the Potency was “inactive”. For `CC[C@@H](CO)NC(=O)[C@@H]1C=C2c3cccc4c3c(cn4C)C[C@H]2N(C)C1`, the Potency was “inactive”. For `CCCCCCC(=O)CCCCCC/C=C/C[C@@H](O)[C@H](O)[C@@](N)(CO)C(=O)O`, the cytotoxicity was -14.9% [at 15.8 µM]. With `CCCCCCC1CCOC1=O` (stereo not given) the Potency was “inactive”. For `O=C(O)C(Cl)Br` (stereo not given), the Potency was “inactive”. With `Cl/C=C/CCl` the Potency was “inactive”. In the case of `Cc1ccc(S(=O)(=O)N[C@@H](CCCCN)C(=O)CCl)cc1`, the Potency is reported as “inactive”. In the case of `CCOc1cc(OP(=S)(OC)OC)nc(CC)n1`, the Potency is reported as “inactive”. For `BrCCc1ccccc1`, the Potency was “inactive”. Work on `Clc1cc2c(cc1Cl)Oc1cc(Cl)c(Cl)cc1O2` yielded a cytotoxicity of 2.11% [at 0.29 µM]. With `O=P(O)(O)c1ccccc1` the Potency was “inactive”. For `COP(=O)(O)OC`, the Potency was “inactive”. With `CS(=O)(=O)Cl` the Potency was “inactive”. In the case of `OCC(Cl)CCl` (stereo not given), the Potency is reported as “inactive”. With `CC(C)(N)Cc1ccc(Cl)cc1` the Potency was “inactive”. In the case of `CCSC(=O)Cl`, the Potency is reported as “inactive”. In the case of `CCN(CCO)CCO`, the Potency is reported as “inactive”. For `O=c1[nH]c2ccccc2o1`, the Potency was “inactive”. For `CCN[C@H](C)Cc1cccc(C(F)(F)F)c1`, the Potency was “inactive”. With `CNC(=O)Oc1ccccc1C(C)C` the Potency was “inactive”. For `COc1cc(CC(C)N)cc(OC)c1OC` (stereo not given), the Potency was “inactive”. In the case of `C=CCCC#N`, the Potency is reported as “inactive”. With `CC(C)(C)NC[C@H](O)c1ccc(O)cc1Cl` the Potency was “inactive”. For `NCCOS(=O)(=O)O`, the Potency was “inactive”. For `NNC(N)=O`, the Potency was “inactive”. For `ClCCCCl`, the Potency was “inactive”. In the case of `ClCCN1CCCC1`, the Potency is reported as “inactive”. In the case of `CC[C@@H](CO)NC(=O)[C@@H]1C=C2c3cccc4[nH]cc(c34)C[C@H]2N(C)C1`, the Potency is reported as “inactive”. For `N[C@@H]1C[C@H]1c1ccccc1`, the Potency was “inactive”. With `O=C(Cl)c1ccccc1` the Potency was “inactive”. In the case of `C/C=C/CC#N`, the Potency is reported as “inactive”. In the case of `O=C(NC(=O)c1c(F)cccc1F)Nc1cc(Cl)c(F)c(Cl)c1F`, the Potency is reported as “inactive”. In the case of `CN(C)CCN(C)C`, the Potency is reported as “inactive”. With `CCCOC(=O)Cc1ccc(OCC(=O)N(CC)CC)c(OC)c1` the Potency was “inactive”. With `CCOC(=O)N(C)N=O` the Potency was “inactive”. In the case of `C[C@]12C=CC(=O)C=C1CC[C@@H]1[C@@H]2CC[C@@]2(C)[C@H]1CC[C@]2(C)O`, the Potency is reported as “inactive”.
